# From PubChem BioAssay AID720564 (Broad Institute, 2013)
# The list shows a part of the results. Calls of active or inactive are those of the source.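 How the source made its calls: active means luminescence drop, with half-maximal potency fitted within twice the sample's top valid dose (cut at about 70 µM in these data); inactive means the rest, including signal moving the wrong way.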
# Assay: AlphaScreen signal interference by compounds, dose response, artefact control for ARNT/TACC3 disruptor project, biochemical, dual-tagged ARNT, dry powder (AID 720564)
# Details: Dual-tagged His-ARNT PASB-GST AlphaScreen artifact counter-screen
row,Compound,AC50
1,COc1ccc(-c2nnc(NC(=O)c3ccc(S(=O)(=O)N4CCC(C)CC4)cc3)o2)cc1,67.7 µM (active)
2,O=C(CSc1ccc(-c2ccccn2)nn1)Nc1ccccc1,15.3 µM (active)
3,CCCCC(=O)NC(c1ccco1)c1ccc2cccnc2c1O (stereo not drawn),13.8 µM (active)
